Results from PubChem BioAssay AID1159580 (chemical genetic matrix, 2015).
Hit rate of the full screen: of about 5,500 compounds, about 2,000 (36%) were called active. Roughly 18% stayed inconclusive and do not appear here. Cut-off read from the data, not from the text of the source: active = normalized growth mostly below about 0.91 (no sharp cut-off); inconclusive = no clear call, values can overlap the other calls; inactive = mostly above about 0.92. The list shows a part of the results.

Assay: chemical genetic growth profiling, strain panel (AID 1159580);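 note: tested at 20 µM; growth read once vehicle control cultures reached saturation at 30 °C; 1 = growth at the plate median or of vehicle wells; lower values mean less growth of the strain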
Conditions: growth OD

Measured: normalized growth

CC(C)=CCC1=C(O)c2ccccc2C(=O)C1=O
active: S. cerevisiae deletion strains, locus YKL068W, active compounds read low 0.887 | S. cerevisiae deletion strains, locus YKL085W, strain MDH1 (second series), active compounds read low 0.884 | S. cerevisiae deletion strains, locus YKL085W, strain MDH1, active compounds read low 0.884 | S. cerevisiae deletion strains, locus YKL160W, strain elf1, active compounds read low 0.741 | S. cerevisiae deletion strains, locus YKR001C, strain vps1, active compounds read low 0.788 | S. cerevisiae deletion strains, locus YKR026C, strain gcn3, active compounds read low 0.775 | S. cerevisiae deletion strains, locus YKR091W, strain srl3, active compounds read low 0.809 | S. cerevisiae deletion strains, locus YLL001W, strain dnm1, active compounds read low 0.598 | S. cerevisiae deletion strains, locus YLL026W, active compounds read low 0.808 | S. cerevisiae deletion strains, locus YLL041C, strain sdh2, active compounds read low 0.815 | S. cerevisiae deletion strains, locus YLR027C, strain aat2, active compounds read low 0.823 | S. cerevisiae deletion strains, locus YLR221C, strain rsa3, active compounds read low 0.819 | S. cerevisiae deletion strains, locus YLR258W, strain gsy2, active compounds read low 0.797 | S. cerevisiae deletion strains, locus YLR262C, strain YPT6 (second series), active compounds read low 0.334 | S. cerevisiae deletion strains, locus YLR268W, strain sec22, active compounds read low 0.879 | S. cerevisiae deletion strains, locus YLR320W, strain mms22, active compounds read low 0.741 | S. cerevisiae deletion strains, locus YLR342W, strain FKS1, active compounds read low 0.727 | S. cerevisiae deletion strains, locus YLR357W, strain rsc2, active compounds read low 0.837 | S. cerevisiae deletion strains, locus YLR370C, strain arc18, active compounds read low 0.806 | S. cerevisiae deletion strains, locus YLR384C, strain iki3, active compounds read low 0.818 | S. cerevisiae deletion strains, locus YML120C, strain ndi1, active compounds read low 0.759 | S. cerevisiae deletion strains, locus YMR058W, strain fet3, active compounds read low 0.651 | S. cerevisiae deletion strains, locus YMR125W, strain sto1, active compounds read low 0.884 | S. cerevisiae deletion strains, locus YMR129W, active compounds read low 0.773 | S. cerevisiae deletion strains, locus YMR205C, strain PFK2, active compounds read low 0.837 | S. cerevisiae deletion strains, locus YMR223W, strain ubp8, active compounds read low 0.864 | S. cerevisiae deletion strains, locus YMR231W, strain pep5, active compounds read low 0.791 | S. cerevisiae deletion strains, locus YNL071W, strain lat1, active compounds read low 0.837 | S. cerevisiae deletion strains, locus YNL209W, strain ssb2, active compounds read low 0.715 | S. cerevisiae deletion strains, locus YNL250W, strain rad50, active compounds read low 0.897 | S. cerevisiae deletion strains, locus YNL271C, strain bni1, active compounds read low 0.892 | S. cerevisiae deletion strains, locus YNL307C, strain MCK1, active compounds read low 0.904 | S. cerevisiae deletion strains, locus YNL322C, strain KRE1 (second series), active compounds read low 0.791 | S. cerevisiae deletion strains, locus YNR049C, strain mso1, active compounds read low 0.772 | S. cerevisiae deletion strains, locus YOL006C, strain TOP1, active compounds read low 0.29 | S. cerevisiae deletion strains, locus YOR001W, strain rrp6, active compounds read low 0.864 | S. cerevisiae deletion strains, locus YOR070C, strain gyp1, active compounds read low 0.821 | S. cerevisiae deletion strains, locus YOR080W, strain dia2, active compounds read low 0.789 | S. cerevisiae deletion strains, locus YOR083W, strain WHI5, active compounds read low 0.772 | S. cerevisiae deletion strains, locus YOR106W, strain vam3, active compounds read low 0.595 | S. cerevisiae deletion strains, locus YOR144C, strain elg1, active compounds read low 0.933 | S. cerevisiae deletion strains, locus YOR265W, strain rbl2, active compounds read low 0.822 | S. cerevisiae deletion strains, locus YOR270C, strain vph1, active compounds read low 0.294 | S. cerevisiae deletion strains, locus YOR290C, strain snf2, active compounds read low 0.778 | S. cerevisiae deletion strains, locus YPL051W, strain arl3, active compounds read low 0.657 | S. cerevisiae deletion strains, locus YPL078C, strain atp4, active compounds read low 0.678 | S. cerevisiae deletion strains, locus YPL106C, strain sse1, active compounds read low 0.816 | S. cerevisiae deletion strains, locus YPL240C, strain hsp82, active compounds read low 0.825 | S. cerevisiae deletion strains, locus YPL241C, strain CIN2, active compounds read low 0.925 | S. cerevisiae deletion strains, locus YPR141C, strain kar3, active compounds read low 0.839
inactive: S. cerevisiae deletion strains, locus YJR075W, strain HOC1, active compounds read low 1.03 | S. cerevisiae deletion strains, locus YKL009W, strain mrt4, active compounds read low 0.945 | S. cerevisiae deletion strains, locus YKL190W, strain CNB1, active compounds read low 0.951 | S. cerevisiae deletion strains, locus YLR039C, strain RIC1, active compounds read low 0.705 | S. cerevisiae deletion strains, locus YLR058C, strain SHM2, active compounds read low 0.954 | S. cerevisiae deletion strains, locus YLR102C, strain apc9, active compounds read low 0.963 | S. cerevisiae deletion strains, locus YLR113W, strain HOG1, active compounds read low 0.965 | S. cerevisiae deletion strains, locus YLR262C, strain YPT6, active compounds read low 0.733 | S. cerevisiae deletion strains, locus YLR330W, strain CHS5, active compounds read low 0.948 | S. cerevisiae deletion strains, locus YLR342W, strain FKS1 (second series), active compounds read low 0.844 | S. cerevisiae deletion strains, locus YLR371W, strain rom2, active compounds read low 0.939 | S. cerevisiae deletion strains, locus YLR418C, strain cdc73, active compounds read low 1.03 | S. cerevisiae deletion strains, locus YML016C, strain PPZ1, active compounds read low 0.958 | S. cerevisiae deletion strains, locus YML032C, strain rad52, active compounds read low 0.906 | S. cerevisiae deletion strains, locus YML124C, strain tub3, active compounds read low 0.935 | S. cerevisiae deletion strains, locus YMR078C, strain ctf18, active compounds read low 0.921 | S. cerevisiae deletion strains, locus YMR263W, strain SAP30, active compounds read low 1.01 | S. cerevisiae deletion strains, locus YMR307W, strain GAS1, active compounds read low 0.721 | S. cerevisiae deletion strains, locus YNL067W, strain RPL9B, active compounds read low 0.989 | S. cerevisiae deletion strains, locus YNL128W, strain TEP1, active compounds read low 0.945 | S. cerevisiae deletion strains, locus YNL153C, strain GIM3, active compounds read low 0.965 | S. cerevisiae deletion strains, locus YNL183C, strain NPR1, active compounds read low 0.914 | S. cerevisiae deletion strains, locus YNL233W, strain BNI4, active compounds read low 0.964 | S. cerevisiae deletion strains, locus YNL248C, strain rpa49, active compounds read low 0.974 | S. cerevisiae deletion strains, locus YNL298W, strain CLA4, active compounds read low 0.914 | S. cerevisiae deletion strains, locus YNL322C, strain KRE1, active compounds read low 0.934 | S. cerevisiae deletion strains, locus YNR052C, strain pop2, active compounds read low 0.918 | S. cerevisiae deletion strains, locus YOL012C, strain htz1 1.37 | S. cerevisiae deletion strains, locus YOL147C, strain pex11, active compounds read low 0.953 | S. cerevisiae deletion strains, locus YOR061W, strain CKA2, active compounds read low 0.953 | S. cerevisiae deletion strains, locus YOR069W, strain VPS5, active compounds read low 0.934 | S. cerevisiae deletion strains, locus YOR136W, strain idh2, active compounds read low 0.928 | S. cerevisiae deletion strains, locus YOR184W, strain ser1, active compounds read low 0.894 | S. cerevisiae deletion strains, locus YOR231W, strain MKK1, active compounds read low 0.966 | S. cerevisiae deletion strains, locus YOR316C, strain cot1, active compounds read low 0.968 | S. cerevisiae deletion strains, locus YPL055C, strain LGE1, active compounds read low 1.05 | S. cerevisiae deletion strains, locus YPL256C, strain CLN2, active compounds read low 1.02 | S. cerevisiae deletion strains, locus YPR119W, strain clb2, active compounds read low 0.967 | S. cerevisiae deletion strains, locus YPR163C, strain tif3, active compounds read low 0.957 | S. cerevisiae deletion strains, locus YPR167C, strain met16, active compounds read low 0.937 | S. cerevisiae deletion strains, strain wtn01, active compounds read low 0.951 | S. cerevisiae strains, strain wild type, active compounds read low 0.934
